Source: PubChem
Vif inh: HIV Vif inhibition; HEK293T cells, Vif self-association by quenched fluorescence, imaging, 24 h; inhibition, % at 7.49 µM; 340,000 tested, 0.35% active; AID 602346; in the data active = inhibition above about 50%, passing the limit was not always enough; inconclusive = no clear call, values can overlap the other calls; inactive = below about 31%
Glyco luc inh: N-linked glycosylation inhibition; D54 ERlucT glycosylation luciferase reporter, 24 h; percent of 100 nM tunicamycin response; reporter increase, % at 12.5 µM; 360,000 tested, 0.23% active;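 active = mean luciferase reporter signal, scaled so untreated is 0 and the glycosylation-blocking control 100, at or above a set limit in every replicate; inconclusive = mean reaches the limit but not every replicate does; inactive = mean below the limit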;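 note: luciferase carries N-glycosylation sites so blocking glycosylation raises the light; 0% = median of neutral control wells and 100% = median of 100 nM tunicamycin wells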
Myeloid diff 2: myeloid differentiation induction. AID 624256. 360,000 tested, 1% active. ER-HoxA9 myeloid progenitors, lysozyme-GFP differentiation, flow cytometry. calls only at 10 µM;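 active = normalized GFP-positive differentiation at or above the plate's own cutoff, the solvent-only control mean plus 3 SD; inconclusive = no clear call, values can overlap the other calls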;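 note: cells exposed to compound for four days before flow analysis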
ABCB6 inh MLPCN: human ABCB6 transporter inhibition | Q9NP58 | 360,000 tested, 0.19% active | K562-ABCB6 porphyrin accumulation, flow cytometry, 1 h; active compounds read low | fluorescence ratio to DMSO, % at 10 µM;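 active = fluorescence ratio to DMSO below 75%, the collection mean minus 3 SD; inconclusive = too few cells collected in the well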;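 note: signal is porphyrin accumulated inside mitochondria; 100% equals median channel fluorescence of DMSO control wells; lower ratio means ABCB6 inhibition with less porphyrin fluorescence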
RAD54 branch: RAD54 (human) branch migration inhibition. RAD54 Holliday junction branch migration, FAM/BHQ fluorescence. inhibition, % at 10.4 µM. 360,000 tested, 0.14% active. AID 602329;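 active = mean normalized replicate activity at least 40 and at least half of replicates scoring 40 or more; inconclusive = only one of the two criteria met; inactive = mean below 40 and under half of replicates reaching 40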;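 note: 0% = median of neutral control wells and 100% = median of positive control wells; inhibitors cause a drop in the FAM fluorescence signal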
Target sequence (Q92698 whole entry, looked up): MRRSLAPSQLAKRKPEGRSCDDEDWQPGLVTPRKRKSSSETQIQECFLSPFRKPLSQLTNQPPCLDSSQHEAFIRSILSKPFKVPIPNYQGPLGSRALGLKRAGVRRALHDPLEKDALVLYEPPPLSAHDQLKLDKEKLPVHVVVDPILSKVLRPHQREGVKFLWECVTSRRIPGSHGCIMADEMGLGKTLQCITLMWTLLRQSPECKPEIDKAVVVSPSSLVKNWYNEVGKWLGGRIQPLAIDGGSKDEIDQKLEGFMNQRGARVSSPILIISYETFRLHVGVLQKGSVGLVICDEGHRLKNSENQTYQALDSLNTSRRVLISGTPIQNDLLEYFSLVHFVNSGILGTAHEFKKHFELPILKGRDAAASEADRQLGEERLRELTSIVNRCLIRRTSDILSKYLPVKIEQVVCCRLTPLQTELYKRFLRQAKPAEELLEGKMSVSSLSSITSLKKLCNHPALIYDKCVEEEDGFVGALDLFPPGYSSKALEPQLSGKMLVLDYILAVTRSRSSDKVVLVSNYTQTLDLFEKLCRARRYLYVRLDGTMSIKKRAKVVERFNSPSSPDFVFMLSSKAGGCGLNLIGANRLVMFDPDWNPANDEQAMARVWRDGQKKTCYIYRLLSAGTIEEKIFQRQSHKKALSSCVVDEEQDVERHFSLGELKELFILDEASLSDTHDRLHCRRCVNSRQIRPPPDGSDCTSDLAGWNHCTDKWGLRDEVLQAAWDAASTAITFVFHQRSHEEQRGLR
Active calls of the source: *; i = inactive; ? = inconclusive; . = no result given; + = active, no number. The list is not random: actives were taken first. Their share in the collection is about 1.6%.

SMILES	Vif inh	Glyco luc inh	Myeloid diff 2	ABCB6 inh MLPCN	RAD54 branch
O=C(CN1CCc2cc3c(cc2C1)OCCCO3)Nc1ccc(S(=O)(=O)N2CCCC2)cc1	13	-2	i	108	13
COCC(=O)Nc1ccc2c(c1)OC[C@@H](C)N(Cc1ccccc1F)C[C@@H](C)[C@H](OC)CN(C)C2=O	.	.	.	.	-2
Cc1cccc(C2(c3cccc(C)c3)OC(=O)c3ccccc32)c1	15	-6	+	127	3
COc1ccccc1N1C(=O)N(C(C)=O)C2C1Nc1ccccc1N2C (stereo unspecified)	-2	1	+	190	3
CCCN1C[C@@H](C)[C@H](OC)CN(C)C(=O)c2cc(NC(=O)c3ccc4c(c3)OCO4)ccc2OC[C@H]1C	.	.	.	.	-1
COc1ccc(-c2ccc3c(c2)[C@@H]2[C@@H](CCN2C(=O)Cc2ccccn2)[C@@H](CO)N3C)cc1	.	.	.	.	25
CCc1ccccc1OCC(=O)Nc1ccc(N2CCCC2)cc1C	-4	-3	+	238	-7
CCN1/C(=C/c2ccc3cc(C)ccc3[n+]2CC)Sc2cc(C)ccc21	i	?	?	i	i
CC(=O)N(C)C[C@@H]1Oc2cc(C#Cc3cccc(F)c3)ccc2S(=O)(=O)N([C@@H](C)CO)C[C@H]1C	.	.	.	.	9
CC(C)(C)OC(=O)N1CCCC1C(=O)O (stereo unspecified)	-8	1	i	98	-18
O=C(CSc1ncn[nH]1)NCc1ccc(Cl)cc1	-9	0	i	96	-7
COc1ccc(Cl)cc1S(=O)(=O)N1CCN(Cc2ccc3c(c2)OCO3)CC1	-11	-3	i	95	2
C[C@@H]1CN([C@@H](C)CO)C(=O)c2cc(NC(=O)C3CCCCC3)ccc2O[C@H]1CN(C)C(=O)NC1CCCCC1	.	.	.	.	-8
O=C(/C=C/c1ccccc1)NNC(=O)C1CC1	11	-1	i	65*	-7
CCOC(=O)c1c(C)[nH]c(C(=O)COC(=O)/C=C/c2ccc(OC(F)F)cc2)c1C	-11	1	i	109	-7
Cc1ccc(N)c(C(=O)CCCCC(=O)O)c1	5	1	+	102	1
CCN(CC)c1ccc2cc(C(C)=O)c(=O)oc2c1	8	3	i	98	-17
Cc1ccc(N(Cc2ccccc2F)S(C)(=O)=O)c(C)c1	23	-2	i	97	.
Cc1cn([C@H]2C[C@H](N=[N+]=[N-])[C@@H](CO)O2)c(=O)[nH]c1=O	-4	0	+	90	15
CC(C)C(c1nnnn1CC1CCCO1)N1CCN(C2CCCC2)CC1 (stereo unspecified)	57*	-4	i	104	-15
O=C(c1ccc(F)cc1)N1CCCCN2[C@H](CO)[C@H](c3ccc(-c4ccc(F)cc4)cc3)[C@@H]2C1	.	.	.	.	3
COC(=O)c1[nH]c2c(c1C)C(=O)CC(c1cc(OC)ccc1OC)C2 (stereo unspecified)	5	15	+	100	-1
C=CCn1c(COc2ccc(F)cc2)nnc1SCC(=O)NC1CCCC1	-3	0	i	98	-3
Cc1ccc(/C(N)=N/OC(=O)c2ccc(Cl)cc2Cl)cc1	-11	-19	+	113	-4
C[C@H]1CCCCO[C@@H](CN(C)Cc2ccc(C(=O)O)cc2)[C@@H](C)CN([C@@H](C)CO)C(=O)c2cc(NS(=O)(=O)c3ccccc3)ccc2O1	.	.	.	.	-8
SMILES	Vif inh	Glyco luc inh	Myeloid diff 2	ABCB6 inh MLPCN	RAD54 branch
CC(Oc1ccc2c(c1)c1ccnc3c4ccccc4c(=O)n2c13)C(=O)NCCN1CCOCC1 (stereo unspecified)	-20	74*	?	98	89*
CCC(=O)N(C)C[C@H]1Oc2cc(-c3ccc(F)cc3)ccc2S(=O)(=O)N([C@H](C)CO)C[C@H]1C	.	.	.	.	-5
COc1ccc(C(=O)Nc2cc(OC)c(NC(=O)Nc3ccccc3)cc2OC)cc1	73*	-2	i	89	-8
C[C@@H]1CCCCO[C@H](CN(C)S(=O)(=O)c2cccs2)[C@@H](C)CN([C@@H](C)CO)C(=O)c2cc(N(C)C)ccc2O1	.	.	.	.	-9
CCCC#Cc1cnc2c(c1)C(=O)N([C@H](C)CO)C[C@H](C)[C@H](CN(C)C(=O)CCN1CCCCC1)O2	.	.	.	.	4
COc1cccc(NC(=O)C(=O)N2CCOCC2)c1	4	0	+	281	-5
CCOc1ccc2c(c1)/C(=N/N1C(=O)c3ccccc3C1=O)C(=O)N2	3	3	i	97	.
N/C(=N\OC(=O)CCC(=O)O)c1ncc(C(F)(F)F)cc1Cl	4	-1	+	172	.
CCN1C(=O)/C(=C/C=C2\N(CC)c3cc(S(=O)(=O)N(C)C)ccc3N2c2ccccc2)SC1=S	-6	-9	+	163	.
COc1ccc(NS(=O)(=O)c2ccc3c(c2)oc(=O)n3C)c(OC)c1	-6	0	i	102	5
COc1cc(F)ccc1-c1csc(C(NC(C)=O)c2cccc(F)c2)n1 (stereo unspecified)	0	58*	i	96	7
CC(C)(C)n1ncc2c(=O)n(Cc3ccc(Cl)c(Cl)c3)cnc21	-2	0	+	119	.
CC(C)C#Cc1ccc([C@H]2[C@@H](C#N)N(C(=O)CN(C)C)[C@@H]2CO)cc1	.	.	.	.	-14
O=C1c2ccccc2-c2onc3c(N4CCN(CCO)CC4)cc(N4CCN(C(=O)c5ccco5)CC4)c1c23	-11	-9	+	105	31
COc1cc(-c2csc(C)n2)ccc1O	-2	0	i	87	-6
O=C(O)CCCN1C(=O)/C(=C/c2ccc(-c3nc4ccccc4s3)o2)SC1=S	-7	-1	.	63*	-25
Cn1c(=O)cc(OCCCC(=O)NC2CCCC2)c2ccccc21	18	45*	i	99	-4
Cc1ccc2c(c1)S/C(=C/c1ccc[n+](C)c1)N2CCO	4	1	+	172	.
C[C@@H]1CN([C@@H](C)CO)C(=O)c2cc(NS(=O)(=O)c3cccs3)ccc2O[C@@H](C)CCCCO[C@H]1CN(C)C(=O)CCCN(C)C	.	.	.	.	6
O=C(O)C1CCN(C(=O)c2ccco2)CC1	8	3	i	100	-3
Cc1ccc(N(CC(=O)NCc2ccc3c(c2)OCO3)C(=O)c2csnn2)cc1	10	1	i	99	-3
